# Most compounds without a hit are left out; they make up all but 2.8% or so of the library.
# KDM5B inhibitor = inhibitors of human KDM5B histone demethylase. KDM5B demethylase, FDH-coupled NADH fluorescence (FDH is formaldehyde dehydrogenase). Potency, µM (top dose mostly 57.7 µM), actives largely listed as inhibitors. 220,000 tested, 2.6% active. AID 1347165; active = well fitted inhibition curve with a large enough effect; inconclusive = small, poorly fitted or top-dose-only effect; inactive = no such curve, though single readings can be large or run the other way; note: potency is the fitted concentration of half-maximal effect; 0% is about no effect; nearly all actives have a fitted effect of over 70% in size
#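 KDM5BΔAP (200 nM final) in 50 mM HEPES pH 7.5, 0.01% Tween-20 was preincubated 10 min at RT with compound over a concentration range. Substrate mix (H3K4me3 12.5 µM, α-KG 25 µM, Fe²⁺, ascorbate, NAD⁺, FDH) was added, and NADH fluorescence change over 30 min gave dose-response curves.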
# IP6K1 inh = inhibitors of human IP6K1. Q92551. IP6K1 kinase, ADP-Glo luminescence, 2 h; active compounds read low. activity change, % (series mostly up to about 58 µM). 140,000 tested, 0.81% active. AID 1645851; in the data active = activity change below about -25%; note: % is set by controls: 0 for no effect and ±100 for the full control effect
# Target sequence (Q92551 whole entry, looked up): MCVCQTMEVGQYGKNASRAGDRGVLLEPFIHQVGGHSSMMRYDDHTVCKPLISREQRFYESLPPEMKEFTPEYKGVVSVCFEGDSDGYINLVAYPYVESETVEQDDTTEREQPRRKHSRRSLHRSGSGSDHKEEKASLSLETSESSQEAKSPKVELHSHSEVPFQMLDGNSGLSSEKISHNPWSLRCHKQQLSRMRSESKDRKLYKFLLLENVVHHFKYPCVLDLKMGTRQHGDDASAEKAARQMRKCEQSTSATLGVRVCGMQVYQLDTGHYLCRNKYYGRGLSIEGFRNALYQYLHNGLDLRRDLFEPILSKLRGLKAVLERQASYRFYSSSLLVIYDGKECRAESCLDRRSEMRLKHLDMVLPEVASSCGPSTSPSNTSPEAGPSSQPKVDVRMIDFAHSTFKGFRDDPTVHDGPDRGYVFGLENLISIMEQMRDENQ
#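 ADP-Glo luminescence measures ADP made by human IP6K1 during a 2 h RT reaction with ATP/IP6 (mix at 1.3 mM/130 uM); top library doses 57.5 and 19.1 uM final.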
# Active calls of the source: *; i = inactive; ? = inconclusive; . = no result given.
SMILES,KDM5B inhibitor,IP6K1 inh
Cc1noc(C)c1C(=O)NCC1Cn2cccc2CN1C (stereo not drawn),?,-8
COCCN(C)C(=O)c1ccc2c(c1)C1(CCN(CC3CC3)C1)CN2Cc1ccccc1 (stereo not drawn),?,12
O=C(NCCc1ccc(Cl)cc1)c1nc2sccn2c1-c1cccnc1,.,17
Cc1cn2nc(C(=O)Nc3ccc(C)c(F)c3)cc2c(N2CCSCC2)n1,25µM*,10
O=C(c1sc2cccc(F)c2c1Cl)N1CCC2(CC1)OCCO2,i,.
CCCc1noc(-c2cccn3c(CNC(=O)c4ccccc4Cl)nnc23)n1,28µM*,-3
CN(CCO)C(=O)c1ccc(N)cc1,i,.
COc1ccc(NC(=O)Cn2nnc(C(=O)Nc3ccc(C)c(F)c3)c2N)cc1Cl,i,21
Cc1nn2c(c1-c1ccccc1C(N)=O)N(CCCc1ccccc1)CCC2,32µM*,12
CC(C)n1cc2cc(C(=O)NCc3cccnc3)sc2c1,25µM*,2
CCCOc1ccccc1C(=O)N(Cc1ccc(C(C)C)cc1)C1CCS(=O)(=O)C1 (stereo not drawn),i,.
CCC(C)C(=O)Nc1c(C(=O)OC)n(CC2CCCO2)c2ncc(NC(C)CCO)cc12 (stereo not drawn),6.3µM*,-3
Cc1nn(-c2ccccc2)c(C)c1CN1CCC2(Cc3ccccc3CNC2=O)C1 (stereo not drawn),i,-5
O=C(c1ccccc1)N1CCC(Oc2ncccc2C(=O)N2CCCCC2)C1 (stereo not drawn),i,6
Cc1ccc(C)c(-n2nc(-c3c(C)nc4scc(CC(=O)NCc5ccco5)n4c3=O)cc2C)c1,20µM*,-4
Cc1ccc2nc(CO[C@H]3CN(C4CCCCC4)C[C@H]3F)[nH]c2c1,?,-7
COc1ccc(C(C)NC(=O)c2noc(-c3ccc[nH]c3=O)n2)cc1OC (stereo not drawn),32µM*,13
CCOC(=O)c1c(O)c2ccccc2oc1=O,i,.
COc1ccccc1CC(=O)NC(C)C(=O)N1CCN(c2ccccn2)CC1 (stereo not drawn),28µM*,-3
CCc1nc2c(c(-c3ccc(Cl)cc3)n1)CCN(Cc1ccc(OC)cc1)CC2,i,13
CC(C)NC(=O)C(=O)Nc1ccc2c(c1)N(C)C(=O)CO2,i,.
CSc1ccc(NC(=O)N2CCc3nc4cc(-c5ccccc5)[nH]n4c(=O)c3C2)cc1,25µM*,9
Cc1noc([C@@H]2CN(C(=O)c3cccc4[nH]ccc34)C[C@H]2CO)n1,28µM*,1
O=C(Nc1oc2ccccc2c(=O)c1-c1ccc(Cl)cc1)c1ccc([N+](=O)[O-])cc1,i,.
CCc1[nH]c2ccc(CNC(=O)c3coc(CN4CCOCC4)c3)cc2c1C,?,3
SMILES,KDM5B inhibitor,IP6K1 inh
CC(C)CNC(=O)C1CCN(c2ncnc3nc[nH]c23)CC1,i,.
c1cn(-c2ccc3ncsc3c2)c(-c2cc3n(n2)CCCNC3)n1,3.5µM*,-1
Cc1noc(-c2ccn3c(CNC(=O)c4cc(Cl)ccc4F)nnc3c2)n1,?,7
Cc1noc(-c2cn(C3CCCN(C(=O)c4cccc(OC(F)(F)F)c4)C3)nn2)n1 (stereo not drawn),i,2
CCOc1ccc2c(n1)CCN(C(=O)Nc1cc(C)cc(C)c1)C2,i,-9
COCCn1cc2c3c(cccc31)CN(C(=O)c1cccc(C(F)(F)F)c1)CC2,28µM*,2
Cc1nn2c(c1-c1cccnc1N1CCOCC1)N(CCCc1ccccc1)CCC2,i,-4
COc1nc2nc(CCc3ccccc3)n(C)c2cc1-c1ccc(CO)cc1,35µM*,-2
O=C1/C(=C/c2ccccc2F)CCc2ccccc21,i,.
COc1cccc2c1CCN=C2C[C@H]1CN(C(=O)C2CCC2)CC[C@H]1CC(=O)O,35µM*,13
O=C(NCCN1CCCCC1)C(=O)Nc1cccc(N2CCCS2(=O)=O)c1,i,.
CCCc1noc(-c2cccn3c(CNC(=O)c4cccc(Cl)c4)nnc23)n1,?,-2
Cc1ccc(Nc2nc3ccccc3nc2NS(=O)(=O)c2ccc(F)cc2)cc1C,i,.
O=C(c1cc(C2CC2)nc2onc(C3CCCNC3)c12)N1CCCCC1 (stereo not drawn),?,-8
Cc1cccn2c3c(c(=O)nc12)C(c1cccc(F)c1)CC(=O)N3 (stereo not drawn),i,-1
CCCNC(=O)c1ccc2[nH]c(C)c(C)c2c1,i,.
CCCCn1c(N2CCN(Cc3cccc(C)c3)CC2)nc2c1c(=O)[nH]c(=O)n2C,i,.
COC(=O)[C@@H]1Cc2nc[nH]c2CN1Cc1ccc(C(=O)O)cc1,40µM*,19
Cc1cccc(CNC(=O)Cc2ccc(N(Cc3ccc(F)cc3)C(=O)c3ccco3)cc2)c1,?,10
CC(CCc1ccccc1)NC(=O)Cn1ccn2nc3c(c2c1=O)CCCC3 (stereo not drawn),20µM*,-4
COc1ccc(-c2cc3c(cn2)CN(Cc2cccnc2)CCN3)cc1OC,?,-18
COCCN(C)C(=O)c1ccc2c(c1)NC(C)(COc1ccc3[nH]ccc3c1)CO2 (stereo not drawn),i,-11
CC(CCc1ccccc1)NC(=O)CCn1ccn2nc3c(c2c1=O)CCCC3 (stereo not drawn),i,18
CCOCC(=O)N1CCC(N2C(=O)C(O)C23CCCCC3)CC1 (stereo not drawn),i,-3
O=C(CN1CCOCC1)NCc1ccc(F)cc1,i,.
SMILES,KDM5B inhibitor,IP6K1 inh
CCNC(=O)c1cccnc1OC1CCN(Cc2ccccn2)C1 (stereo not drawn),20µM*,20
C=CC1(C)C=C2C(O)CC3C(C)(C(=O)O)CCCC3(C)C2CC1 (stereo not drawn),.,-12
Cn1cc(-c2cnc3[nH]cc(CC(=O)NCc4ccncc4)c3c2)cn1,?,-13
COc1ccc(Cl)cc1-c1ccc2c(c1)C(=O)N1CCN(C(=O)c3ccco3)C[C@H]1C(=O)N2,35µM*,17
c1ccc(Nc2cc3c(cn2)CN(Cc2ccsc2)CCN3)cc1,40µM*,12
CSc1ncccc1C(=O)NC(C)C(=O)N1CCN(c2ccccn2)CC1 (stereo not drawn),?,13
COc1cc(-c2onc(C)c2C(=O)NCCC(c2ccccc2)c2ccccc2)cc(OC)c1OC,28µM*,-6
COc1ccc(-c2cc(C(=O)NCC3CCCO3)c3cc(C)ccc3n2)cc1 (stereo not drawn),i,.
COc1ccccc1CNC(=O)CCc1c(C)c2cc3c(C)c(C)oc3cc2oc1=O,i,-21
CCN(CC)C(=O)[C@@H]1C[C@H](NC(=O)COC)CN1Cc1ccsc1,?,-6
CSc1ccc(/C=C/C(=O)Nc2ccc(I)cc2C)cc1,i,.
COCCN1CCC(C(=O)N2Cc3cnc(CC(C)C)nc3C2)CC1,?,6
Cc1oc(-c2ccccc2Cl)nc1CS(=O)(=O)CC(=O)NCc1ccc(F)cc1,?,-17
O=C(NCCc1ccc(Cl)cc1)c1nc(-c2cccc(F)c2)n2c1CCCCC2,i,4

# Source: PubChem BioAssay
